Data published in the supplement of paper PMC6411743.
± gives the standard deviation of the averaged measurements. The full data set covers some 5,400 targets. This sample favours those with the largest changes.

Compound: Nc1nc2c(ncn2[C@@H]2O[C@H](COP(=O)(O)OP(=O)(O)OP(=O)(O)O)[C@@H](O)[C@H]2O)c(=O)[nH]1 [guanosine triphosphate]
Assay: NP40-soluble protein abundance relative to vehicle (solubility fold change) (ratio); higher = more soluble protein in presence of GTP
Method in brief: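 Crude Jurkat lysate, prepared by Dounce homogenisation, was exposed to eight concentrations from 0.1 to 10 mM for 10 min at room temperature and then 3 min at 37 °C. Solubilisation used 0.8% NP40 with benzonase for 60 min at 4 °C, followed by ultracentrifugation and TMT labelling of the supernatant for LC-MS/MS. After vsn normalisation of intensities, each value is the fold change against the detergent-processed vehicle within each replicate, across three independent experiments.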

UniProt Q86U90, sequence (Q86U90 whole entry): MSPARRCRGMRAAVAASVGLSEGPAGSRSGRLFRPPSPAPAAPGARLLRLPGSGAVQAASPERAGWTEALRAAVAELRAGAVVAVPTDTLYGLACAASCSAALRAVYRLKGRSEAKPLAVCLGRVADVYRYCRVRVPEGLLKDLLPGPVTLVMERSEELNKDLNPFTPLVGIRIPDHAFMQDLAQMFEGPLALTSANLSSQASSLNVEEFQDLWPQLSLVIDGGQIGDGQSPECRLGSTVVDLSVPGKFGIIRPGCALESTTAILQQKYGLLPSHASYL
UniProt Q8NC56, sequence (Q8NC56 whole entry): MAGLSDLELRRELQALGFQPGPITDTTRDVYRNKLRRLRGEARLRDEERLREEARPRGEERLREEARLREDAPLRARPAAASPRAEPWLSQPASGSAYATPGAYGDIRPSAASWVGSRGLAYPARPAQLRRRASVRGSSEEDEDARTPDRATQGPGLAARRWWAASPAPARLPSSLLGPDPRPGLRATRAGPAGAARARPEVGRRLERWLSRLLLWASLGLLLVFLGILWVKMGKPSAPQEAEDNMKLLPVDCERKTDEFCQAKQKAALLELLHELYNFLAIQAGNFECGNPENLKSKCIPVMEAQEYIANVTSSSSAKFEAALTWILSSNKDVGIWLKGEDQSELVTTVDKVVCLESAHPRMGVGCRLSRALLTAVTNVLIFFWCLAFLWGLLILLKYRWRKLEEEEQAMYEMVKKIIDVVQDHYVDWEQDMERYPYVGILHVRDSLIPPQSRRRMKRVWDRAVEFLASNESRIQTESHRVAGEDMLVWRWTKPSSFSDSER
UniProt Q00653, sequence (Q00653 whole entry): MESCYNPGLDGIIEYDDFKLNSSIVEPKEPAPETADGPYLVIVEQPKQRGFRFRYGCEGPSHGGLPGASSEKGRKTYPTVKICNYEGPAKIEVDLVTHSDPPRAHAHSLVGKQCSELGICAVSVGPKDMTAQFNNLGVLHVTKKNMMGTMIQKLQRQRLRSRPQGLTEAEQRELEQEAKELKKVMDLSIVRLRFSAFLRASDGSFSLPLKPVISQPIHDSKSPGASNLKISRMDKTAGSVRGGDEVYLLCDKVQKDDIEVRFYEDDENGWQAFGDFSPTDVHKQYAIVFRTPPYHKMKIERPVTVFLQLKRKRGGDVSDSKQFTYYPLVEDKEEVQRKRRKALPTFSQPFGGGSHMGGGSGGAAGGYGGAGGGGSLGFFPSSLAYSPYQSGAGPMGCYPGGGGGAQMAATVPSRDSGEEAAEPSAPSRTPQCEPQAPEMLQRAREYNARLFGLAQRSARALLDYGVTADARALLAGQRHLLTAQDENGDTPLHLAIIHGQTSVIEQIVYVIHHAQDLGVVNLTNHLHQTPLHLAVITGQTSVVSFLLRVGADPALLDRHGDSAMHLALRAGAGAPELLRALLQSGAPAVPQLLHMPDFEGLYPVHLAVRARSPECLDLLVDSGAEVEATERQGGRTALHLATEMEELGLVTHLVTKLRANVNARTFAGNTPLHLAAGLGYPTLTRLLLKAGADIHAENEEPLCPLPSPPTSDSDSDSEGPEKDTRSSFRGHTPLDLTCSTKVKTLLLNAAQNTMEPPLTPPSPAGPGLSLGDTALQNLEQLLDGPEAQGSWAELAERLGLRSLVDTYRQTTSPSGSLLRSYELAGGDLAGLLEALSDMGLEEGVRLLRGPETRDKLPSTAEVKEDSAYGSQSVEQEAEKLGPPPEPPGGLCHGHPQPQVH
UniProt Q00688, sequence (Q00688 whole entry): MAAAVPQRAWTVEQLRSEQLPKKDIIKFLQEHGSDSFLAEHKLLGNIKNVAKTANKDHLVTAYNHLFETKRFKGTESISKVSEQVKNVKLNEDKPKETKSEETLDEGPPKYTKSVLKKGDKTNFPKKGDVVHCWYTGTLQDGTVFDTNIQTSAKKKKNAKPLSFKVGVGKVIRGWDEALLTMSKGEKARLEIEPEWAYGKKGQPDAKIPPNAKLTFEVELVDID
UniProt Q12789, sequence (Q12789 whole entry): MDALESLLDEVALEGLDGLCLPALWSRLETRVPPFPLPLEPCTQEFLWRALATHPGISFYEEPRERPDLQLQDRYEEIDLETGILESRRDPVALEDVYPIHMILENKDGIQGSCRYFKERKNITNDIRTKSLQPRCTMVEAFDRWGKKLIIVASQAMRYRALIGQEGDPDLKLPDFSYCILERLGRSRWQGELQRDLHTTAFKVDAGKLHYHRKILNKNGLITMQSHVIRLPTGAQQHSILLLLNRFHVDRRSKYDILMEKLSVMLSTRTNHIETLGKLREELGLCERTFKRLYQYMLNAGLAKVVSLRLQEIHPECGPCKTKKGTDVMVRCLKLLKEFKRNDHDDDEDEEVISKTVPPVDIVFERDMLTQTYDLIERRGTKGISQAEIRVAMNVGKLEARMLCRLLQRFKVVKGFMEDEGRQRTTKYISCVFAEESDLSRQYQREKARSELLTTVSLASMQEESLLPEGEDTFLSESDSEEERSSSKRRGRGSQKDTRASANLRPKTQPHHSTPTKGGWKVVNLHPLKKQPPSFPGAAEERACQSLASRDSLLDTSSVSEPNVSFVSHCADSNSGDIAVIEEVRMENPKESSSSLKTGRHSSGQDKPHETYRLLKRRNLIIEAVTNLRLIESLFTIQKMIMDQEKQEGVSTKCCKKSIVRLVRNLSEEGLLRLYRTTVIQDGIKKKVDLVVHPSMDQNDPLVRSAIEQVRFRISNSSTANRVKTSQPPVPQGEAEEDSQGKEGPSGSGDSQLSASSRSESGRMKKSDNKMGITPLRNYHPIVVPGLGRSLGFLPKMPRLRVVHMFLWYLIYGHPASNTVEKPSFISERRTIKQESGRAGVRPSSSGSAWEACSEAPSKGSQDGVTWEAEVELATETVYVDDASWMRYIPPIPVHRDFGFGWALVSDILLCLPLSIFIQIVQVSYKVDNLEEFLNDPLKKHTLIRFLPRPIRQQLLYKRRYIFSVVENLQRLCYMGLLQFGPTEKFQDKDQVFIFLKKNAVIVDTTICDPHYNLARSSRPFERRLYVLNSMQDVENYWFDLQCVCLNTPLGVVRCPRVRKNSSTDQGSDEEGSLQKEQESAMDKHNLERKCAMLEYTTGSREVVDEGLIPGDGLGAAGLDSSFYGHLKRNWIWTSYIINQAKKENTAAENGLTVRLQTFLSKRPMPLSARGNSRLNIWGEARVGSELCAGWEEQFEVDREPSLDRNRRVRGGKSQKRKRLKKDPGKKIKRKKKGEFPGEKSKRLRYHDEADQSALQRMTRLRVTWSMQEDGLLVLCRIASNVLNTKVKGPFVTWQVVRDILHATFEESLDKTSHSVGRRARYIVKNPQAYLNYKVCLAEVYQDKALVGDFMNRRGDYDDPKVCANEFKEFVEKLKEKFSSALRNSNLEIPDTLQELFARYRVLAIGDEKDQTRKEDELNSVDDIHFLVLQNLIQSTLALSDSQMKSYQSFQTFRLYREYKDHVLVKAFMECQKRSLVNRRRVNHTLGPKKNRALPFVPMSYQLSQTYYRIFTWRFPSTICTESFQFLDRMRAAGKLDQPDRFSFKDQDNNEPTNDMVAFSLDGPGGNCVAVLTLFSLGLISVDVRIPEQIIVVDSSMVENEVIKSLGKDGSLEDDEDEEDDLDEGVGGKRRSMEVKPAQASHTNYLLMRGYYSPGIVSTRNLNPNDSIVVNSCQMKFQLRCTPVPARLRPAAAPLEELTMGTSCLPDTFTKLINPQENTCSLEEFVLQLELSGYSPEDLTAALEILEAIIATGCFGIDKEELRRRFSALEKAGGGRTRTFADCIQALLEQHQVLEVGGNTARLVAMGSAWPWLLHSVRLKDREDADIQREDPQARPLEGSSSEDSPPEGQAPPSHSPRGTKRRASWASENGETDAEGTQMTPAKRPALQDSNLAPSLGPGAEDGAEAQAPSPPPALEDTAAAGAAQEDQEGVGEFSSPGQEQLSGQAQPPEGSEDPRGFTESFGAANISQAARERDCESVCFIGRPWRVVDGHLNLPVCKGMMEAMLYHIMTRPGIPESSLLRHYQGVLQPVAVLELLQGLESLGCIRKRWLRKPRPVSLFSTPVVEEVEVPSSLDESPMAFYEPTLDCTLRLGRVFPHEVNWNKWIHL
UniProt Q9UKM9, sequence (Q9UKM9 whole entry, one chain of several): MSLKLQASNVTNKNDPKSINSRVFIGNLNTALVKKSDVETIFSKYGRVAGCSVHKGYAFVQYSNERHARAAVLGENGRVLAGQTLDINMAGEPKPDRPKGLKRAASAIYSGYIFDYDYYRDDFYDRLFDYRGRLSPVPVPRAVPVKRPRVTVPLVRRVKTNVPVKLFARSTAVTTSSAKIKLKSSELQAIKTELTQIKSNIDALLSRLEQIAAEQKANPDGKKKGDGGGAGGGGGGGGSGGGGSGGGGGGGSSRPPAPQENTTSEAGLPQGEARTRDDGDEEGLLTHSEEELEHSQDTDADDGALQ
UniProt Q8WUR7, sequence (Q8WUR7 whole entry): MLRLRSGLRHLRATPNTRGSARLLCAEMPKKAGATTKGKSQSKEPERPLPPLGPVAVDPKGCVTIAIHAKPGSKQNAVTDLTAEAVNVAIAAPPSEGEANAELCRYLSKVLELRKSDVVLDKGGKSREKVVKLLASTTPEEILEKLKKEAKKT
UniProt Q8NB16, sequence (Q8NB16 whole entry): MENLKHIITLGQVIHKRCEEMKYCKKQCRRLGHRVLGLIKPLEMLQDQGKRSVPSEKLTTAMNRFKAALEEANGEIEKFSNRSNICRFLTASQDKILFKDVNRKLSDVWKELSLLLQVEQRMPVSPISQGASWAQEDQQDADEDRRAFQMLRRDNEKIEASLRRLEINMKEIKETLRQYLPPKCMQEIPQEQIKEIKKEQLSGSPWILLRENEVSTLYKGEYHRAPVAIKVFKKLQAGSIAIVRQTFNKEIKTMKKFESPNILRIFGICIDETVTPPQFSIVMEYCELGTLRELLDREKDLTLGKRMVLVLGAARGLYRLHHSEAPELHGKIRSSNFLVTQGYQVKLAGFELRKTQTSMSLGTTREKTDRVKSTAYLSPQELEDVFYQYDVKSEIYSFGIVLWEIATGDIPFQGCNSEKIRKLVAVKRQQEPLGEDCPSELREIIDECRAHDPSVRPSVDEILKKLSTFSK
UniProt Q15843, sequence (Q15843 whole entry, one chain of several): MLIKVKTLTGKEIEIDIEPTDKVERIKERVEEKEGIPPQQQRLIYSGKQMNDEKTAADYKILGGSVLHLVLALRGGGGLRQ

Target	NP40-soluble protein abundance (concentration: 0.1mM)	NP40-soluble protein abundance (concentration: 0.5mM)	NP40-soluble protein abundance (concentration: 1mM)	NP40-soluble protein abundance (concentration: 2mM)	NP40-soluble protein abundance (concentration: 4mM)	NP40-soluble protein abundance (concentration: 6mM)	NP40-soluble protein abundance (concentration: 8mM)	NP40-soluble protein abundance (concentration: 10mM)
UniProt Q14103-3|D6RF44|Q14103-4	0.913 ± 0.097	0.946 ± 0.094	0.943 ± 0.085	0.894 ± 0.1	0.903 ± 0.1	0.915 ± 0.084	0.947 ± 0.11	0.929 ± 0.11
UniProt Q6WKZ4|Q6WKZ4-3	1.02 ± 0.049	0.951 ± 0.044	0.946 ± 0.05	0.921 ± 0.056	0.933 ± 0.058	0.901 ± 0.022	0.943 ± 0.057	0.89 ± 0.038
UniProt Q00653|Q00653-4	0.995 ± 0.032	0.997 ± 0.021	0.959 ± 0.013	0.955 ± 0.037	0.96 ± 0.048	0.931 ± 0.016	0.966 ± 0.04	0.94 ± 0.045
CUL4A (UniProt Q13619)	1.07 ± 0.041	1.09 ± 0.077	1.02 ± 0.045	1.03 ± 0.11	0.989 ± 0.09	0.987 ± 0.076	0.987 ± 0.061	0.934 ± 0.042
FKBP3 (UniProt Q00688)	0.911 ± 0.048	0.906 ± 0.066	0.943 ± 0.073	0.906 ± 0.081	0.902 ± 0.081	0.905 ± 0.082	0.925 ± 0.077	0.943 ± 0.09
UniProt Q8IX12|Q8IX12-2	0.993 ± 0.042	0.985 ± 0.027	1.004 ± 0.0041	0.996 ± 0.03	1.08 ± 0.056	1.12 ± 0.06	1.17 ± 0.077	1.14 ± 0.059
BOLA3 (UniProt Q53S33)	0.893 ± 0.02	0.843 ± 0.047	0.962 ± 0.065	0.982 ± 0.03	0.953 ± 0.022	0.966 ± 0.061	0.925 ± 0.09	1.01 ± 0.042
UniProt Q8WXA9-2	1.02 ± 0.067	1.11 ± 0.044	1.14 ± 0.077	1.12 ± 0.082	1.15 ± 0.067	1.11 ± 0.07	1.18 ± 0.035	1.18 ± 0.1
UniProt Q15843|S4R3E9	1.1 ± 0.29	0.839 ± 0.092	1.25 ± 0.31	0.955 ± 0.21	1.09 ± 0.29	0.994 ± 0.18	1.11 ± 0.4	1.07 ± 0.25
P86790|P86791 (UniProt P86791+P86790)	1.06 ± 0.015	1.06 ± 0.072	1.03 ± 0.063	0.99 ± 0.038	1.01 ± 0.068	0.948 ± 0.038	0.943 ± 0.029	0.924 ± 0.0097
UniProt Q6UXH1|Q6UXH1-4|Q6UXH1-5|Q6UXH1-6	0.968 ± 0.018	0.941 ± 0.046	1.03 ± 0.09	0.959 ± 0.093	0.935 ± 0.096	0.959 ± 0.12	0.95 ± 0.061	0.956 ± 0.088
UniProt Q86WQ0|Q86WQ0-2	0.973 ± 0.06	0.939 ± 0.017	0.882 ± 0.094	0.9 ± 0.082	0.884 ± 0.14	0.897 ± 0.096	0.849 ± 0.13	0.862 ± 0.099
UniProt Q6NW34|Q6NW34-2	0.848 ± 0.051	0.888 ± 0.08	0.881 ± 0.074	0.85 ± 0.031	0.839 ± 0.071	0.929 ± 0.032	0.871 ± 0.059	0.93 ± 0.012
LARP1 (UniProt Q6PKG0)	1.02 ± 0.039	1.11 ± 0.06	1.32 ± 0.1	1.46 ± 0.11	1.66 ± 0.16	1.78 ± 0.17	1.88 ± 0.22	1.99 ± 0.22
UniProt Q86V48|Q86V48-2|Q86V48-3	0.953 ± 0.056	0.967 ± 0.042	1.01 ± 0.051	0.99 ± 0.097	1.03 ± 0.088	1.08 ± 0.081	1.17 ± 0.1	1.2 ± 0.11
UniProt P62277	0.945 ± 0.11	0.964 ± 0.11	1.03 ± 0.22	1.02 ± 0.3	0.802 ± 0.25	0.796 ± 0.27	0.626 ± 0.17	0.816 ± 0.29
Q5QPL9|Q9UKM9-2|Q9UKM9 (UniProt Q9UKM9)	0.927 ± 0.04	1 ± 0.025	1.07 ± 0.14	1.07 ± 0.2	1.07 ± 0.28	1.05 ± 0.25	1.01 ± 0.24	0.949 ± 0.23
C15orf40 (UniProt Q8WUR7)	1.02 ± 0.1	1.02 ± 0.084	1.03 ± 0.034	1.05 ± 0.12	1.04 ± 0.13	1.01 ± 0.097	1.11 ± 0.061	1.17 ± 0.12
YRDC (UniProt Q86U90)	0.989 ± 0.041	0.952 ± 0.022	0.949 ± 0.027	0.943 ± 0.015	0.946 ± 0.041	0.899 ± 0.026	0.871 ± 0.07	0.916 ± 0.055
UniProt Q14444|Q14444-2	0.95 ± 0.057	0.994 ± 0.098	1.06 ± 0.07	1.01 ± 0.14	1.02 ± 0.088	1.11 ± 0.1	1.16 ± 0.057	1.13 ± 0.11
UniProt Q7KZN9|Q7KZN9-2	1.07 ± 0.024	1.05 ± 0.11	0.98 ± 0.035	0.961 ± 0.022	0.939 ± 0.052	0.924 ± 0.037	0.907 ± 0.029	0.931 ± 0.042
UniProt Q12789|Q12789-3	1.08 ± 0.051	1.08 ± 0.093	1.1 ± 0.1	1.13 ± 0.09	1.13 ± 0.1	1.1 ± 0.077	1.1 ± 0.11	1.1 ± 0.11
DDX51 (UniProt Q8N8A6)	1.07 ± 0.15	1.11 ± 0.05	1.2 ± 0.08	1.35 ± 0.09	1.64 ± 0.085	1.86 ± 0.21	2.05 ± 0.24	2.1 ± 0.15
UniProt Q86V88|Q86V88-2	0.975 ± 0.052	0.901 ± 0.079	0.953 ± 0.11	0.872 ± 0.064	0.869 ± 0.048	0.839 ± 0.089	0.858 ± 0.058	0.88 ± 0.078
LEMD2 (UniProt Q8NC56)	1.09 ± 0.04	1.22 ± 0.11	1.32 ± 0.076	1.34 ± 0.15	1.34 ± 0.088	1.42 ± 0.11	1.48 ± 0.14	1.49 ± 0.21
ZC3H13 (UniProt Q5T200)	1.01 ± 0.055	1.02 ± 0.063	1.07 ± 0.054	1.08 ± 0.063	1.12 ± 0.059	1.12 ± 0.055	1.24 ± 0.099	1.18 ± 0.1
UniProt Q49A26|Q49A26-3|Q49A26-4	1.044 ± 0.0023	1.06 ± 0.036	1.15 ± 0.03	1.27 ± 0.028	1.52 ± 0.16	1.72 ± 0.026	1.97 ± 0.078	2.27 ± 0.094
MLKL (UniProt Q8NB16)	0.98 ± 0.044	0.962 ± 0.052	0.896 ± 0.062	0.908 ± 0.035	0.873 ± 0.047	0.874 ± 0.032	0.868 ± 0.045	0.837 ± 0.024
EXOSC7 (UniProt Q15024)	1.09 ± 0.084	1.01 ± 0.071	1.06 ± 0.086	1.11 ± 0.12	1.26 ± 0.13	1.17 ± 0.12	1.22 ± 0.077	1.18 ± 0.061
